Test results: PubChem BioAssay AID1345085 (National Center for Advancing Translational Sciences (NCATS), 2018)
Results filed as inconclusive are left out. Values without a mark were called inactive. Activity calls are given as the source filed them. Calls follow the shape of the dose curve; as a rule, active = well fitted cell-killing curve with a large enough effect; inconclusive = small, poorly fitted or top-dose-only effect, or effect the other way; inactive = no such curve, though single readings can be large or run the other way.

Test system: PA-1
Test: Confirmatory qHTS for gynecologic anti-cancer compounds from libraries of approved drugs and bioactive compounds; also: nearly all actives have a fitted effect of over 55% in size
Settings: gynecologic cancer cell panel viability, ATPlite luminescence, 48 h; series mostly up to 57.6 µM; activity change, negative = viability loss: at the top concentration
How it was run: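 IC50 values derive from an ATPlite ATP-content luminescence assay following 48 h treatment at 37 C. Each compound ran as an 11-concentration, threefold series (57.5 uM to 0.977 nM); HEK 293T served as control line for selectivity index.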
% is scaled to controls: 0 for no effect and ±100 for the full control effect; potency is read from the fitted curve at half-maximal effect.

Row | Structure (SMILES) | Potency | activity change, negative = viability loss
1 | O=C1c2c(O)ccc(O)c2C(=O)c2c(NCCNCCO)ccc(NCCNCCO)c21 | 0.432 µM (active) | 
2 | COc1cc(Nc2ncc3c(n2)-c2ccc(Cl)cc2C(c2c(F)cccc2OC)=NC3)ccc1C(=O)O | 0.193 µM (active) | 
3 | Cc1cc(C2CCCCC2)n(O)c(=O)c1 | 3.53 µM (active) | 
4 | Cc1nc2ccc(CN(C)c3ccc(C(=O)NC(CCC(=O)O)C(=O)O)s3)cc2c(=O)[nH]1 (stereo not given) | 0.137 µM (active) | 
5 | CC(C)n1c(/C=C/[C@@H](O)C[C@@H](O)CC(=O)O)c(-c2ccc(F)cc2)c2ccccc21 | 24.3 µM (active) | 
6 | COc1cc(N2CCC(N)CC2)ccc1Nc1ncc(Cl)c(-c2c[nH]c3ccccc23)n1 | 19.3 µM (active) | 
7 | CCn1c(-c2nonc2N)nc2c(C#CC(C)(C)O)ncc(OCC3CCCNC3)c21 (stereo not given) | 7.69 µM (active) | 
8 | Nc1ccc(C(=O)Nc2cccc(-c3nc(N4CCOCC4)c4oc5ncccc5c4n3)c2)cn1 | 12.2 µM (active) | 
9 | N=C(N)c1ccc(OCCCCCOc2ccc(C(=N)N)cc2)cc1 | 4.32 µM (active) | 
10 | Cc1nc(NC(=O)N2CCCC2C(N)=O)sc1-c1csc(C(C)(C)C)n1 (stereo not given) | 27.3 µM (active) | 
11 | CCCC(=O)O[C@]1(C(=O)CCl)[C@@H](C)C[C@H]2[C@@H]3CCC4=CC(=O)C=C[C@]4(C)[C@@]3(F)C(=O)C[C@@]21C | 19.3 µM (active) | 
12 | CN1C(=O)C(Cc2c[nH]c3ccccc23)NC1=S (stereo not given) |  | 11% [at 19.5 µM]
13 | CN1C2CCC1CC(OC(=O)[C@H](CO)c1ccccc1)C2 (stereo not given in full) |  | -5.44%
14 | Cc1c(NC(=O)OCC2COCCN2)cn2ncnc(Nc3ccc4c(cnn4Cc4cccc(F)c4)c3)c12 (stereo not given) | 27.3 µM (active) | 
15 | COc1ccc(CCC(=O)c2c(O)cc(O[C@@H]3O[C@H](CO)[C@@H](O)[C@H](O)[C@H]3O[C@@H]3O[C@@H](C)[C@H](O)[C@@H](O)[C@H]3O)cc2O)cc1O |  | -1.3%
16 | Nc1nc(Cl)nc2c1ncn2C1OC(CO)C(O)C1F (stereo not given) | 0.685 µM (active) | 
17 | CC(C)(C)C(=O)OCOP(=O)(COCCn1cnc2c(N)ncnc21)OCOC(=O)C(C)(C)C | 6.85 µM (active) | 
18 | COc1cc2c(c(OC)c1OC)-c1ccc(OC)c(=O)cc1[C@@H](NC(C)=O)CC2 | 0.126 µM (active) | 
19 | Cc1cc(C(=O)N2CCN(c3cccc(Cl)c3)CC2)n(-c2ccccc2)n1 | 3.43 µM (active) | 
20 | COc1cc(N2CCC(N3CCN(C)CC3)CC2)ccc1Nc1ncnc(Nc2ccccc2S(=O)(=O)C(C)C)n1 | 9.68 µM (active) | 

Row | Structure (SMILES) | Potency | activity change, negative = viability loss
21 | Cc1cc(Nc2cc(N3CCN(C)CC3)nc(/C=C/c3ccccc3)n2)n[nH]1 | 3.85 µM (active) | 
22 | NC(=O)c1ccc2nc(-c3ccc(Oc4ccc(Cl)cc4)cc3)[nH]c2c1 | 6.85 µM (active) | 
23 | COCCOc1nc(-c2ccc(Cl)c(Cl)c2)n(-c2ccc(NC(=O)CCl)cc2)n1 | 8.63 µM (active) | 
24 | Cc1ccc(C(=O)N(CCCN)C(c2nc3cc(Cl)ccc3c(=O)n2Cc2ccccc2)C(C)C)cc1 (stereo not given) | 0.0172 µM (active) | 
25 | CN(NC(=O)CC(=O)NN(C)C(=S)c1ccccc1)C(=S)c1ccccc1 | 0.0544 µM (active) | 
26 | Cc1[nH]c2ccccc2c1CCNCc1ccc(/C=C/C(=O)NO)cc1 | 0.122 µM (active) | 
27 | CCc1c2c(nc3ccc(OC(=O)N4CCC(N5CCCCC5)CC4)cc13)-c1cc3c(c(=O)n1C2)COC(=O)[C@]3(O)CC | 7.69 µM (active) | 
28 | CC[C@]1(O)C[C@H]2CN(CCc3c([nH]c4ccccc34)[C@@](C(=O)OC)(c3cc4c(cc3OC)N(C=O)[C@H]3[C@@](O)(C(=O)OC)[C@H](OC(C)=O)[C@]5(CC)C=CCN6CC[C@]43[C@@H]65)C2)C1 | 0.172 µM (active) | 
29 | CN(c1nccc(=O)[nH]1)C1CCN(c2nc3ccccc3n2Cc2ccc(F)cc2)CC1 |  | -2.59%
30 | C1CCC(C(CC2CCCCN2)C2CCCCC2)CC1 (stereo not given) | 27.3 µM (active) | 
31 | Cc1cnc(Nc2ccc(OCCN3CCCC3)cc2)nc1Nc1cccc(S(=O)(=O)NC(C)(C)C)c1 | 4.32 µM (active) | 
32 | Cc1nc(N)ncc1-c1nc(N2CCOCC2)c2sc(C(C)(C)O)cc2n1 | 6.85 µM (active) | 
33 | CCC1=CC2CN(C1)Cc1c([nH]c3ccccc13)[C@@](C(=O)OC)(c1cc3c(cc1OC)N(C)[C@H]1[C@@](O)(C(=O)OC)[C@H](OC(C)=O)[C@]4(CC)C=CCN5CC[C@]31[C@@H]54)C2 (stereo not given in full) | 0.053 µM (active) | 
34 | CNC(=O)c1ccccc1Nc1nc(Nc2ccc(N3CCOCC3)cc2OC)ncc1Cl | 1.72 µM (active) | 
35 | CC[C@@]1(O)C(=O)OCc2c1cc1n(c2=O)Cc2c-1nc1ccccc1c2/C=N/OC(C)(C)C | 0.0273 µM (active) | 
36 | O=c1[nH]c(=O)n([C@H]2C[C@H](O)[C@@H](CO)O2)cc1F | 0.109 µM (active) | 
37 | O=C1Cc2cc(CCN3CCN(c4nsc5ccccc45)CC3)c(Cl)cc2N1 | 24.3 µM (active) | 
38 | CC(C)C[C@H](NC(=O)[C@@H](NC(=O)c1cccc(-c2ccccc2)n1)[C@@H](C)O)B(O)O | 0.0385 µM (active) | 
39 | CC(C)C[C@H](NC(=O)[C@H](Cc1ccccc1)NC(=O)c1cnccn1)B(O)O | 0.0385 µM (active) | 
40 | C[C@]12CCC(=O)C=C1[C@@H]1C[C@@H]1[C@H]1[C@@H]3[C@@H]4C[C@@H]4[C@@]4(CCC(=O)O4)[C@@]3(C)CC[C@@H]12 |  | -22.8%
